# According to PubChem BioAssay (EPA / NIEHS):
# The source made the active and inactive calls. The calls were made as follows: active = hit-call score of the fitted dose curve at least 0.9, where 1 is the maximum; inactive = score below 0.9.
# Experiments:
# [1] = BSK_LPS_PGE2: BioMAP Diversity Plus: LPS Assay for Prostaglandin E2 (PGE2) Biomarker Activity (AID 2283082); conditions: primary human HUVEC with PBMC; actives raise or lower the signal
# Summary of the method: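 Endpoint derived from bidirectional curve fitting versus DMSO of ELISA-measured PGE2 in LPS-stimulated human primary vascular co-culture (HUVEC with PBMC) harvested at 24 h.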
# [2] = read-out: Macrophage colony-stimulating factor (MCSF), CSF1 (gene 1435); assay: BSK_LPS_MCSF: BioMAP Diversity Plus: LPS Assay for Macrophage colony-stimulating factor (MCSF) Biomarker Activity (AID 2283083); conditions: primary human HUVEC with PBMC; actives raise or lower the signal
# Summary of the method: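 HUVEC–PBMC co-culture, M-CSF measured by ELISA 24 h after chemical dosing. Fitted in both directions relative to DMSO as negative control; overt cytotoxicity assessed by SRB total-protein staining in parallel cultures.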
# [3] = read-out: Tissue Factor, F3 (gene 2152); assay: BSK_LPS_TissueFactor: BioMAP Diversity Plus: LPS Assay for Tissue Factor Biomarker Activity (AID 2283084); conditions: primary human HUVEC with PBMC; actives raise or lower the signal
# Summary of the method: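 Human umbilical vein endothelial cells co-cultured with PBMC were dosed with compound. Cell-surface CD142 was measured by ELISA 24 h later. Activity was fitted bidirectionally against DMSO, with SRB total-protein staining in parallel cultures for cytotoxicity.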
# [4] = read-out: Tumor necrosis factor (Homo sapiens) (UniProt P01375); assay: BSK_LPS_TNFa: BioMAP Diversity Plus: LPS Assay for Tumour Necrosis Factor alpha (TNFa) Biomarker Activity (AID 2283085); conditions: primary human HUVEC with PBMC; actives raise or lower the signal
# Summary of the method: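 Primary human vascular co-culture of HUVEC and PBMC; TNFa ELISA 24 h after treatment, analysed as increase or decrease relative to DMSO control.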
# [5] = read-out: Vascular cell adhesion molecule 1 (VCAM1), VCAM1 (gene 7412); assay: BSK_LPS_VCAM1: BioMAP Diversity Plus: LPS Assay for Vascular cell adhesion molecule 1 (VCAM1) Biomarker Activity (AID 2283086); conditions: primary human HUVEC with PBMC; actives raise or lower the signal
# Summary of the method: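 Primary human vascular co-culture (umbilical vein endothelium plus PBMC) stimulated with LPS received chemical; 24 h later VCAM-1 was read by ELISA. Overt cytotoxicity was assessed by sulforhodamine B staining of parallel cultures at the same time point.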
# [6] = read-out: CD38, CD38 (gene 952); assay: BSK_SAg_CD38: BioMAP Diversity Plus: SAg Assay for CD38 Biomarker Activity (AID 2283087); conditions: primary human HUVEC with PBMC; actives raise or lower the signal
# Summary of the method: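 Fluorescence ELISA of cell-surface CD38 served as the read-out, with either increase or decrease fitted against DMSO controls. Cells were a human umbilical vein endothelium plus PBMC co-culture under SEB/TSST-1 stimulation, measured 24 h after dosing.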
# [7] = read-out: CD40, CD40 (gene 958); assay: BSK_SAg_CD40: BioMAP Diversity Plus: SAg Assay for CD40 Biomarker Activity (AID 2283088); conditions: primary human HUVEC with PBMC; actives raise or lower the signal
# Summary of the method: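 HUVEC plus PBMC co-culture, superantigen-activated, with CD40 read by ELISA 24 h after dosing. Curves fitted in both directions against DMSO. Overt cytotoxicity checked by parallel SRB total-protein staining.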
# [8] = read-out: CD69, CD69 (gene 969); assay: BSK_SAg_CD69: BioMAP Diversity Plus: SAg Assay for CD69 Biomarker Activity (AID 2283089); conditions: primary human HUVEC with PBMC; actives raise or lower the signal;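 as to AC50: cell surface CD69 protein quantified by ELISA with fluorescence detection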
# Summary of the method: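 HUVEC co-cultured with PBMC were dosed with chemical, and CD69 was measured by ELISA with fluorescence read-out 24 h later. Bidirectional curve fitting used DMSO as negative control and activity baseline.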
# [9] = read-out: Monocyte Chemoattractant Protein-1 (MCP1), CCL2 (gene 6347); assay: BSK_SAg_MCP1: BioMAP Diversity Plus: SAg Assay for Monocyte Chemoattractant Protein-1 (MCP1) Biomarker Activity (AID 2283090); conditions: primary human HUVEC with PBMC; actives raise or lower the signal
# Summary of the method: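 MCP-1 levels in the endothelial–PBMC SAg co-culture were quantified by ELISA at 24 h post-dosing; both increases and decreases versus DMSO scored. Cytotoxicity monitored by SRB total protein in parallel cultures.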
# [10] = read-out: E-selectin (Homo sapiens) (UniProt P16581); assay: BSK_SAg_Eselectin: BioMAP Diversity Plus: SAg Assay for Eselectin Biomarker Activity (AID 2283091); conditions: primary human HUVEC with PBMC; actives raise or lower the signal
# Summary of the method: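 Human umbilical vein endothelial cells co-cultured with peripheral blood mononuclear cells, SAg system. E-selectin is measured by ELISA 24 h after dosing and fitted bidirectionally against DMSO. Cytotoxicity is checked by SRB staining of parallel cultures.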
# [11] = BSK_SAg_PBMCCytotoxicity: PBMC Cytotoxicity Assessment in the BioMAP Diversity Plus: SAg Assay (AID 2283093); conditions: primary human HUVEC with PBMC;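 also: PBMC viability measured as Alamar Blue reduction fluorescence at 546/580 nm; fitted both ways against DMSO so a hit may be loss or gain of signal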;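 as to AC50: PBMC superantigen activated with SEB plus TSST-1 one hour after compound addition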
# Summary of the method: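 Human umbilical vein endothelial cells co-cultured with PBMC; PBMC (75,000/well) pre-treated with compound 1 h, then activated with SEB and TSST-1 (20 ng/mL final each) for 90 h. Alamar Blue added 6 h, fluorescence 546/580 nm; bidirectional fit versus DMSO.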
# [12] = read-out: Interleukin-8 (IL8), CXCL8 (gene 3576); assay: BSK_SAg_IL8: BioMAP Diversity Plus: SAg Assay for Interleukin-8 (IL8) Biomarker Activity (AID 2283094); conditions: primary human HUVEC with PBMC; actives raise or lower the signal
# Summary of the method: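 In this co-culture of human umbilical vein endothelium with peripheral blood mononuclear cells, IL-8 is assayed by ELISA at 24 h. DMSO serves as baseline for bidirectional curve fitting.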
# [13] = BSK_SAg_Proliferation: Cell Proliferation Assessment in the BioMAP Diversity Plus: SAg Assay (AID 2283095); conditions: primary human HUVEC with PBMC;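 also: relative cell number as total protein by SRB absorbance in sub-confluent culture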
# Summary of the method: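 Readout is SRB-stained protein (560 nm) in a primary human HUVEC and PBMC co-culture; sub-confluent cultures are read at 96 h. Activity is fitted bidirectionally using DMSO as baseline.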
# [14] = BSK_SAg_SRB: Viability Assessment in the BioMAP Diversity Plus: SAg Assay (AID 2283096); conditions: primary human HUVEC with PBMC;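 also: cells read one day after compound addition; hits may be either gain or loss of signal compared with DMSO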
# Summary of the method: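 Endothelial/PBMC primary human co-culture; compound 24 h; fix 10% TCA, stain 0.1% SRB, A560; protein content as cytotoxicity proxy; bidirectional curve fit, DMSO = baseline.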
# [15] = read-out: Monokine induced gamma interferon (MIG), CXCL9 (gene 4283); assay: BSK_SAg_MIG: BioMAP Diversity Plus: SAg Assay for Monokine induced gamma interferon (MIG) Biomarker Activity (AID 2283092); conditions: primary human HUVEC with PBMC; actives raise or lower the signal
# Summary of the method: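 HUVEC plus human PBMC co-culture, chemicals dosed and MIG (CXCL9) quantified by ELISA at 24 h. Bidirectional curve fitting against DMSO as negative control and baseline, so both gain and loss of signal count as activity.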
# Sequence of Tumor necrosis factor (Homo sapiens) (P01375 whole entry, looked up): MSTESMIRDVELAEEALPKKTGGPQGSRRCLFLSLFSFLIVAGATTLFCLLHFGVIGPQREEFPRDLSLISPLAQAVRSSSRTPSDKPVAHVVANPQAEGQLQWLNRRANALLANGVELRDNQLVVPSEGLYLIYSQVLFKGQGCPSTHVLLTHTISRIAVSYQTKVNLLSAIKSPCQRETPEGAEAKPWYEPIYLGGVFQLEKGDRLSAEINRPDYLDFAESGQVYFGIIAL
# Sequence of E-selectin (Homo sapiens) (P16581 whole entry, looked up): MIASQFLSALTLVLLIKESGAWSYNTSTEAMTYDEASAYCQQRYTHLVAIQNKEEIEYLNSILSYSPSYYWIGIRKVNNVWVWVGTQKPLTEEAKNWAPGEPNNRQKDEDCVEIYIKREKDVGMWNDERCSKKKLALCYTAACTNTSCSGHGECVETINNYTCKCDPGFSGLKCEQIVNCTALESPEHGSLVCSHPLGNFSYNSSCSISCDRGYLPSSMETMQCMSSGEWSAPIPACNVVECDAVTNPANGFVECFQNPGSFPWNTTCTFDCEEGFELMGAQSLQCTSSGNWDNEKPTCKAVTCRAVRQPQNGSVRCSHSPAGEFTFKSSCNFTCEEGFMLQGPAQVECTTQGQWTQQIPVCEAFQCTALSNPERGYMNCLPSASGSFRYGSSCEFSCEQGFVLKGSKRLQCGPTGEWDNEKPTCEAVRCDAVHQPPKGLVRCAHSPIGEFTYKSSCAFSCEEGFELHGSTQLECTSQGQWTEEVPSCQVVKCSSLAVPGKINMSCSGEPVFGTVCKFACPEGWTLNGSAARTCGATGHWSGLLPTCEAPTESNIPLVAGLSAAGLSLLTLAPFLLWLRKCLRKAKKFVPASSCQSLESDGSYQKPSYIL
smiles,measurement,setting,value
CC(=O)OCCOCCOCCOC(C)=O,outcome,[1],inactive
same,outcome,[2],inactive
same,outcome,[3],inactive
same,outcome,[4],inactive
same,outcome,[5],inactive
same,outcome,[6],inactive
same,outcome,[7],inactive
same,outcome,[8],inactive
same,outcome,[9],inactive
same,outcome,[10],inactive
same,outcome,[11],inactive
same,outcome,[12],inactive
same,outcome,[13],inactive
same,outcome,[14],inactive
Nc1ccc(S(=O)(=O)c2ccc(N)cc2)cc1,outcome,[1],inactive
same,outcome,[2],inactive
same,outcome,[3],inactive
same,outcome,[4],inactive
same,outcome,[5],inactive
same,outcome,[6],inactive
same,outcome,[7],inactive
same,outcome,[8],inactive
same,outcome,[9],inactive
same,outcome,[10],inactive
same,outcome,[11],inactive
same,outcome,[12],inactive
same,outcome,[13],inactive
same,outcome,[14],inactive
COCCOC[C@H](CC1(C(=O)NC2CCC(C(=O)O)CC2)CCCC1)C(=O)Oc1ccc2c(c1)CCC2 (stereo partly specified),outcome,[1],inactive
same,outcome,[2],inactive
same,outcome,[3],inactive
same,outcome,[4],inactive
same,outcome,[5],inactive
same,outcome,[6],inactive
same,outcome,[7],inactive
same,outcome,[8],inactive
same,outcome,[9],inactive
same,outcome,[10],inactive
same,outcome,[11],inactive
same,outcome,[12],inactive
same,outcome,[13],inactive
same,outcome,[14],inactive
Cc1cc(NC(=O)C(=O)O)cc(C)c1Oc1ccc(O)c2c1CCC2,outcome,[1],inactive
same,outcome,[2],inactive
same,outcome,[3],inactive
same,AC50,[4],0.844 µM (active)
same,outcome,[5],inactive
same,outcome,[6],inactive
same,outcome,[7],inactive
same,outcome,[8],inactive
same,outcome,[9],inactive
same,outcome,[10],inactive
same,outcome,[11],inactive
same,outcome,[12],inactive
same,outcome,[13],inactive
same,outcome,[14],inactive
NCCO,outcome,[2],inactive
same,outcome,[3],inactive
same,outcome,[4],inactive
same,outcome,[5],inactive
same,outcome,[6],inactive
same,outcome,[7],inactive
same,outcome,[8],inactive
same,outcome,[9],inactive
same,outcome,[10],inactive
same,outcome,[15],inactive
same,outcome,[11],inactive
same,outcome,[12],inactive
same,outcome,[13],inactive
same,outcome,[14],inactive
O=c1[nH]cc(F)c(=O)[nH]1,outcome,[2],inactive
same,outcome,[3],inactive
same,outcome,[4],inactive
same,AC50,[5],20.4 µM (active)
same,outcome,[6],inactive
same,outcome,[7],inactive
same,outcome,[8],inactive
same,outcome,[9],inactive
same,outcome,[10],inactive
same,outcome,[15],inactive
same,outcome,[11],inactive
same,outcome,[12],inactive
same,AC50,[13],2.48 µM (active)
same,outcome,[14],inactive
COc1cc(S(=O)(=O)O)c(C)cc1N=Nc1c(O)ccc2cc(S(=O)(=O)O)ccc12,outcome,[1],inactive
same,outcome,[2],inactive
same,outcome,[3],inactive
same,outcome,[4],inactive
same,outcome,[5],inactive
same,outcome,[6],inactive
same,outcome,[7],inactive
same,outcome,[8],inactive
same,outcome,[9],inactive
same,outcome,[10],inactive
same,outcome,[11],inactive
same,outcome,[12],inactive
same,outcome,[13],inactive
same,outcome,[14],inactive
CCCCC(CC)COC(=O)CC(C(=O)OCC(CC)CCCC)S(=O)(=O)O (stereo unspecified),outcome,[1],inactive
same,AC50,[2],31.4 µM (active)
same,AC50,[3],32 µM (active)
same,outcome,[4],inactive
same,AC50,[5],36.5 µM (active)
same,AC50,[6],35.3 µM (active)
same,AC50,[7],35.5 µM (active)
same,AC50,[8],32.1 µM (active)
same,AC50,[9],33 µM (active)
same,AC50,[10],34.1 µM (active)
same,AC50,[11],34.8 µM (active)
same,AC50,[12],33.6 µM (active)
same,AC50,[13],32.5 µM (active)
same,AC50,[14],36.2 µM (active)
Cc1nc(C)nc(N2C[C@@H](C)N(c3ccnc([C@@H](C)O)n3)[C@@H](C)C2)n1,outcome,[1],inactive
same,outcome,[2],inactive
same,outcome,[3],inactive
same,outcome,[4],inactive
same,outcome,[5],inactive
same,outcome,[6],inactive
same,outcome,[7],inactive
same,outcome,[8],inactive
same,outcome,[9],inactive
same,outcome,[10],inactive
same,outcome,[11],inactive
same,outcome,[12],inactive
same,outcome,[13],inactive
same,outcome,[14],inactive
